# Measurements reported in the supplement of paper PMC8728848.
# Only a selection was taken, and the strongest signals are over-represented in it overall.
# B1: Cp ZmpB (Clostridium perfringens), Q0TR08 (protein)
# chain: MNKRKIAAIILATMITNLSATTIDVLAQELNTKNNSKVEVSHDDESHQARVSKFDLYNSDKLDAYNQEFQVSRSNIKSINNNGGKYNSSTIDKAIDGNLETHWETGKPNDANFTNEVVVTFNEITNIDRIVYSARRDSARGKGFAKEFEIYASLKDEGDDFNLVSSGEYTESTRDLVEIKFNPTDFKRLKFKFKKADQNWASAAEFMFYKEDKLNEKFNGLFTDSSMNKVSEEFNTLEKLNAFENELKDHPIYDLYKEGLNNARAILTETSENPTKATLGQITYNLNDDYNNQYRMPYKNIKAIKNNGRHYAAQNIEKAIDNDVNTYWETGTLNSSSFNNEVEVEFNDLVTLDRIVYGSRQSDLKGFAEEVYIYASRTSKGDTYKLVATGAHEATKGLVEAKFEPTEFKRVKFKFKKSKQNSATLNELMFYKPDEVYSSIPKLFTDGTMSELSEEFNSLEKINAFKEKAKNHPLYNDFNETIELAESLISNPRKEDVLELEMRGDSISEAKKRKVWNFQDWQITGLSARAGDKITVYVDVAEGDPTPTLLYKQSLTQHGGATSFQLKPGKNEITIPEINYESNGIPKDVIQGGDLFFTNYKSDSQKRAPKVRIEGASKYPVFILGKSDENEVMKELEAYVEKIKAEPKTTPNIFAVSSNKSLEFVQATYALDWYKKNNKTPKYTAEQWDQYIADAMGFWGFDNSKDVNSDFNFRIMPMVKNLSGGAFMNAGNGVIGIRPGNQDAILAANKGWGVAHELGHNFDTGGRTIVEVTNNMMPLFFESKYKTKTRITDQNIWENNTYPKVGLDDYSNNELYNKADSTHLAQLAPLWQLYLYDNTFYGKFERQFRERDFGNKNREDIYKSWVVAASDAMELDLTEFFARHGIRVDDKVKEDLAKYPKPDKKIYYLNDLAMNYKGDGFTENAKVSVSTSGSNGNIKLSFSVDDENKDNILGYEIRRDGKYVGFTSNDSFVDTKSNLDEDGVYVVTPYDRKLNTLNPIEVNALQPTLSVNPVITLALGEEFNEEEYIVAKDIKGNSLSESVKVKSSNVNTSKVGEYEVLYSLEDSKGNEYTKTSKVNVVSRKEYMSDLTPKQSSNGWGTVRKDKSISGGVIGLTRDGDFVDYNKGLGLHSNAEYVYDLEGKDYDYFESYVGVDKAMSSRPASSVIFKVLVDGEEKFNSGVMRSTTPQKYVKVDVKNAKELKLIVNDAGDGDSSDHASFGDAKLATLSSKPIIKGENLAYSMDEKVDLMKGITATDIEDGNITSKVQIKSSDFVEGKSGIFTVVYSVTDSDGLTSECSRTIAVTDKETQLSDLNWKSATIGSGSVRKDRAVSGNQIRLLNEDNSVETFAKGIGTHSYSEIVYNSEGYDIFDTWVGIDRHVADKKVSSVKFKVYVDGELKAETDVMRIDTPKKRLVVDVRNSKEIKLVVDVADNGNNWDHADWADAKFRNLAEYDASELNKAIEEAKKLDLNNYTEESSEALKNAISKGEEALLSKDKETINSALEELNKEMNSLVKVDLNAVINIPDKYLLKSIQNQLNKTGDITLGDMYSLTTLTLSGVEDLTGLENAKNLETLNMDYNEVKDLRPLSKLKKLNTLNAQEQFIAAGELKPSNGKVIGDSKVYNREGKNVAKTIRVVDKNGNTILEQDAKDEFTINTKDLSSGLYGVHVLFEDEGFSGVMFYLFNV
# Columns and labels:
# Assay in all cases: glycan array binding signal (z-score within array); higher = stronger binding
# Settings in all cases: glycan notation: IUPAC condensed, linker removed
# [1] = biological target: Gal3S6S(b1-4)GlcNAc6S
# In short: (§1)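 Glycan array data were curated from 3228 arrays in the Consortium for Functional Glycomics database and kept only where the protein sequence was available. Glycan names were converted to IUPAC-condensed notation, and columns mapping to the same glycan were averaged. The binding signal is a within-array Z-score, averaged across arrays of the same protein sequence at different concentrations or buffers and across linkers. Negative Z-scores can be read as non-binding.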
# [2] = biological target: Gal4S6S(b1-4)GlcNAc
# In short: as §1
# [3] = biological target: Gal6P(b1-4)GlcNAc
# In short: as §1
# [4] = biological target: GlcNAc(b1-2)Gal(b1-3)GalNAc
# In short: as §1
# [5] = biological target: GlcNAc(b1-2)[GlcNAc(b1-4)]Man(a1-3)[GlcNAc(b1-2)Man(a1-6)]Man(b1-4)GlcNAc(b1-4)GlcNAc
# In short: as §1
# [6] = biological target: GlcNAc(b1-3)Gal(b1-4)GlcNAc(b1-3)Gal(b1-4)GlcNAc(b1-3)Gal(b1-4)GlcNAc(b1-2)[GlcNAc(b1-3)Gal(b1-4)GlcNAc(b1-3)Gal(b1-4)GlcNAc(b1-3)Gal(b1-4)GlcNAc(b1-6)]Man(a1-6)[GlcNAc(b1-3)Gal(b1-4)GlcNAc(b1-3)Gal(b1-4)GlcNAc(b1-3)Gal(b1-4)GlcNAc(b1-2)Man(a1-3)]Man(b1-4)GlcNAc(b1-4)[Fuc(a1-6)]GlcNAc
# In short: as §1
# [7] = biological target: GlcNAc(b1-3)Man
# In short: as §1
# [8] = biological target: GlcNAc(b1-3)[GlcNAc(b1-6)]GalNAc
# In short: as §1
# [9] = biological target: Man(a1-3)[Man(a1-6)]Man(b1-4)GlcNAc(b1-4)GlcNAc
# In short: as §1
# [10] = biological target: Neu5Ac(a2-3)Gal(b1-3)GalNAc(b1-4)Gal(b1-4)Glc
# In short: as §1
# [11] = biological target: Neu5Ac(a2-3)Gal(b1-3)GalNAc(b1-4)[Neu5Ac(a2-3)]Gal(b1-4)Glc
# In short: as §1
# [12] = biological target: Neu5Ac(a2-3)Gal(b1-3)GalNAc6S
# In short: as §1
# [13] = biological target: Neu5Ac(a2-3)Gal(b1-3)GlcNAc(b1-2)[Neu5Ac(a2-3)Gal(b1-3)GlcNAc(b1-4)]Man(a1-6)[Neu5Ac(a2-3)Gal(b1-3)GlcNAc(b1-2)Man(a1-3)]Man(b1-4)GlcNAc(b1-4)GlcNAc
# In short: as §1
# [14] = biological target: Neu5Ac(a2-3)Gal(b1-4)GlcNAc(b1-2)Man
# In short: as §1
# [15] = biological target: Neu5Ac(a2-3)Gal(b1-4)GlcNAc(b1-3)GalNAc
# In short: as §1
# [16] = biological target: Neu5Ac(a2-3)Gal(b1-4)GlcNAc(b1-6)[Gal(b1-3)]GalNAc
# In short: as §1
# [17] = biological target: Neu5Ac(a2-3)Gal(b1-4)[Fuc(a1-3)]GlcNAc
# In short: as §1
# [18] = biological target: Neu5Ac(a2-6)Gal(b1-4)GlcNAc(b1-2)Man(a1-3)Man(b1-4)GlcNAc(b1-4)GlcNAc
# In short: as §1
# [19] = biological target: Neu5Ac(a2-6)Gal(b1-4)GlcNAc(b1-2)Man(a1-3)[GlcNAc(b1-4)][Neu5Ac(a2-6)Gal(b1-4)GlcNAc(b1-2)Man(a1-6)]Man(b1-4)GlcNAc(b1-4)GlcNAc
# In short: as §1
# [20] = biological target: Neu5Ac(a2-6)Gal(b1-4)GlcNAc(b1-2)Man(a1-3)[Man(a1-6)]Man(b1-4)GlcNAc(b1-4)GlcNAc
# In short: as §1
# [21] = biological target: Neu5Ac(a2-6)Gal(b1-4)GlcNAc(b1-3)Gal(b1-4)GlcNAc
# In short: as §1
# [22] = biological target: Neu5Ac9Ac(a2-3)Gal(b1-4)GlcNAc
# In short: as §1
# [23] = biological target: Neu5Gc(a2-3)Gal(b1-3)GlcNAc
# In short: as §1
# [24] = biological target: Neu5Gc(a2-3)Gal(b1-4)[Fuc(a1-3)]GlcNAc
# In short: as §1
binder,measurement,setting,value
B1,glycan array binding signal (z-score),[1],1.17
same,glycan array binding signal (z-score),[2],0.461
same,glycan array binding signal (z-score),[3],-0.373
same,glycan array binding signal (z-score),[4],2.81
same,glycan array binding signal (z-score),[5],1.11
same,glycan array binding signal (z-score),[6],-0.173
same,glycan array binding signal (z-score),[7],0.057
same,glycan array binding signal (z-score),[8],-0.207
same,glycan array binding signal (z-score),[9],-0.046
same,glycan array binding signal (z-score),[10],0.164
same,glycan array binding signal (z-score),[11],1.03
same,glycan array binding signal (z-score),[12],-0.457
same,glycan array binding signal (z-score),[13],0.01
same,glycan array binding signal (z-score),[14],0.151
same,glycan array binding signal (z-score),[15],-0.142
same,glycan array binding signal (z-score),[16],1.22
same,glycan array binding signal (z-score),[17],0.096
same,glycan array binding signal (z-score),[18],-0.151
same,glycan array binding signal (z-score),[19],-0.267
same,glycan array binding signal (z-score),[20],-0.365
same,glycan array binding signal (z-score),[21],1.03
same,glycan array binding signal (z-score),[22],1.71
same,glycan array binding signal (z-score),[23],-0.326
same,glycan array binding signal (z-score),[24],2.05
